For 40 compounds, growth, % of control results are on record in PubChem BioAssay (NCATS).

The structures appear in SMILES notation.

This test is described as follows: qHTS profiling of the MIPE4 collection as inhibitors of Plasmodium falciparum (HB3) proliferation (AID 743347). As to conditions: P. falciparum HB3 in erythrocytes, SYBR Green DNA, 72 h; at 28.5 µM (top of the series) unless noted. An excerpt:
Plasmodium falciparum is a virulent malarial parasite that kills 1-2 million people worldwide each year. Transmitted by mosquitoes, the sporozoite form of the parasite enters the blood stream to infect hepatocytes, where they become merozoites that infect red blood cells (erythrocytes). Within erythrocytes, merozoites begin a […] cycle of growth and division, after which the parasite is released to infect new red blood cells. Gametocytes, which form within erythrocytes as well, circulate in the bloodstream and are ingested by the mosquito, thereby completing the life cycle. To profile malarial isolates for differential chemical responses and to identify inhibitors of malarial growth, an assay that measures P. falciparum growth and replication within erythrocytes was employed. This assay uses a DNA binding fluorescent dye (SYBR Green) to detect parasite DNA following cell lysis. Because mature erythrocytes lack DNA, only Plasmodium-derived DNA is detected.
The SYBR Green viability assay was adapted from a method described previously (Plouffe et al., 2008). For screening 3 ul culture medium was dispensed into 1536 well black clear bottom plates (Aurora Biotechnologies) using a Multidrop Combi (Thermo Fisher Scientific Inc.), 23 nL compounds in DMSO were added by a pin tool (Kalypsys), and 5 ul of erythrocytes infected with P. falciparum (0.3% parasitemia, 2.5% hematocrit final concentration) were added. The plates were incubated at 37 C in a humidified incubator in 5% CO2 for 72 h, and 2 ul lysis buffer (20 mM Tris HCl, 10 mM EDTA, 0.16% saponin, 1.6% triton X, 10X SYBR Green I supplied as 10,000X […] by Invitrogen) was added to each well. The plates were mixed for 25 sec with gentle shaking and incubated overnight at room temperature in the dark. The following morning, fluorescence intensity at 485(14) nm excitation and 535(25) nm emission wavelengths was measured on an EnVision (Perkin Elmer) plate reader. Plate reads were normalized relative to the control inhibitor (0.29 uM artemisinin) and vehicle (DMSO) wells present on each plate and then corrected by an algorithm using vehicle-only control plates at the beginning and end of the compound plate stack.
(In general: Quantitative high-throughput screening tests each substance at several concentrations.)
For the compound `Cc1cn(-c2cc(NC(=O)c3ccc(C)c(Nc4nccc(-c5cccnc5)n4)c3)cc(C(F)(F)F)c2)cn1`, the growth, % of control stood at 7.2%.

In turn, `CC=CC1=C(C(=O)O)N2C(=O)[C@H](NC(=O)[C@H](N)c3ccc(O)cc3)[C@@H]2SC1` displayed a growth, % of control of 88%. In turn, `OCCCNc1cc(-c2ccnc(Nc3cccc(Cl)c3)n2)ccn1` had a growth, % of control of 6.21%. The value for `Cc1cc(CN2CCN(c3c(Br)cnc4nc(-c5ccc(N6CCN(C)CC6)cc5)[nH]c34)CC2)no1` was 4.61%; that for `Cc1cc(C(=O)N2CCN(c3cccc(Cl)c3)CC2)n(-c2ccccc2)n1` was 108%; that for `CC(C)[C@H](C(=O)Nc1ccc(C(=O)NO)cc1)c1ccccc1` was 9.39%. In turn, `Cc1[nH]nc2ccc(-c3cncc(OC[C@@H](N)Cc4ccccc4)c3)cc12` returned a growth, % of control of 8.27%. Compound `CN(C)Cc1c(C(=O)NCCOc2ccc(C(=O)NO)cc2)oc2ccccc12` displayed a growth, % of control of 6.43%. Compound `CC(NCc1ccc2c(c1)nc(NC(=O)c1ccc(-c3cn[nH]c3)s1)n2CC(C)(C)O)C(C)(C)C` (stereo not given) gave a growth, % of control of 3.84%. In the case of `COC(=O)C1=C(C)NC(C)=C(C(=O)OCCN2CCN(C(c3ccccc3)c3ccccc3)CC2)C1c1cccc([N+](=O)[O-])c1` (stereo not given) it was 18.9%. In the case of `Cc1c(CN2CCN(S(C)(=O)=O)CC2)sc2c(N3CCOCC3)nc(-c3cnc(N)nc3)nc12` it was 5.68%. As to `CN1CC[C@@H](c2c(O)cc(O)c3c(=O)cc(-c4ccccc4Cl)oc23)[C@@H](O)C1`, the growth, % of control worked out at 11.3%. In the case of `CCC1=C[C@@H]2CN(C1)Cc1c([nH]c3ccccc13)[C@@](C(=O)OC)(c1cc3c(cc1OC)N(C)[C@@H]1[C@@](O)(C(=O)OC)[C@H](OC(C)=O)[C@]4(CC)C=CCN5CC[C@]31[C@@H]54)C2` it was 8.82%. As to `COc1ccc2c(c1)CC[C@@H](CN(C)CC(=O)O)[C@H]2c1ccccc1`, the growth, % of control was found to be 24.2%.

Take `Clc1cccc(-c2nnnn2Cc2cccnc2)c1Cl`: the growth, % of control was found to be 86.1%.

`CC[C@@H]1C(=O)N(C)c2cnc(Nc3ccc(C(=O)NC4CCC(N5CCN(CC6CC6)CC5)CC4)cc3OC)nc2N1C(C)C` (stereo not given in full) came in with a growth, % of control of 6.88%. Turning to `COc1cccc2c(NCc3ccccc3)nc(-n3c(N)nc4ccccc43)nc12`, the growth, % of control is 3.05%.

Consider `Cc1cc(Nc2cc(NC(=O)c3c(Cl)cccc3Cl)ccn2)nc(N)n1`, for which the growth, % of control was found to be 8.82%. In the case of `COc1cc2ncnc(Nc3ccc(F)c(Cl)c3)c2cc1NC(=O)C=CCN1CCCCC1` it was 6.53%; in that of `N#Cc1c(O)c2c(-c3ccc(-c4ccccc4O)cc3)csc2[nH]c1=O`, 71.1%; in that of `Cn1cncc1[C@@](N)(c1ccc(Cl)cc1)c1ccc2c(c1)c(-c1cccc(Cl)c1)cc(=O)n2C`, 5%.

Consider `COc1cccc2nc(-c3cccs3)nc(NN3C(=O)C=C(C)C3=O)c12`, for which the growth, % of control is 6.3%. In turn, `CC(=O)Nc1sc2c(c1-c1nc3ccccc3s1)CNC2` yielded a growth, % of control of 10.8%. With `O=C(Nc1ncc(-c2cc(C(F)F)nn2-c2c(Cl)cccc2Cl)s1)C1CC1`, the growth, % of control came to 19.5%.

In the case of `CNC(=O)c1nn(C)c2c1C(C)(C)Cc1cnc(Nc3ccc(N4CCN(C)CC4)cc3)nc1-2`, the growth, % of control stood at 3.32%. The value for `CC1=C(CO)C(=O)O[C@@H]([C@@H](C)[C@H]2CC[C@H]3[C@@H]4C[C@H]5O[C@]56[C@@H](O)C=CC(=O)[C@]6(C)[C@@H]4CC[C@]23C)C1` was 3.14%; that for `CCCCCN(CCC12CC3CC(CC(C3)C1)C2)C(=O)NCCCc1ccncc1` was 6.74%. In turn, `CCc1cc2c(cc1N1CCC(N3CCOCC3)CC1)C(C)(C)c1[nH]c3cc(C#N)ccc3c1C2=O` gave a growth, % of control of 12.5%. In the case of `Cc1c(NC(=O)OC[C@@H]2COCCN2)cn2ncnc(Nc3ccc4c(cnn4Cc4cccc(F)c4)c3)c12`, the growth, % of control amounted to 11.2%.

In turn, `CNc1nccc(-c2cccnc2Oc2cc(C(=O)Nc3cccc(C(F)(F)F)c3)ccc2C)n1` came in with a growth, % of control of 7.15%. In the case of `CC(=O)SC[C@@H](C)C(=O)N1CCC[C@H]1C(=O)N[C@@H](Cc1ccccc1)C(=O)O` it was 111%; in that of `CC[C@@H]1C(=O)N(C)c2cnc(Nc3ccc(C(=O)NC4CCN(C)CC4)cc3OC)nc2N1C1CCCC1`, 6.34%. As to `OCc1ccc(-c2ccc(-c3ccc(CO)s3)o2)s1`, the growth, % of control stood at 64.5%.

As for `CC(C)(C)NC(=O)[C@H]1CN(Cc2cccnc2)CCN1C[C@@H](O)C[C@@H](Cc1ccccc1)C(=O)N[C@H]1c2ccccc2C[C@H]1O`, the growth, % of control worked out at 7.39%. For `Cc1ccc(C(=O)Nc2cccc(C(F)(F)F)c2)cc1-c1ccc2nc(NCCN3CCOCC3)ncc2c1`, the growth, % of control came out at 8.15%. Compound `Nc1ccn([C@@H]2CS[C@H](CO)O2)c(=O)n1` came in with a growth, % of control of 263% [at 57.5 µM]. Regarding `CN(c1ncccc1CNc1nc(Nc2ccc3c(c2)CC(=O)N3)ncc1C(F)(F)F)S(C)(=O)=O`, the growth, % of control was 10.4%.

Consider `CCCCc1nc2cc(C=CC(=O)NO)ccc2n1CCN(CC)CC`, for which the growth, % of control was 4.84%. As to `CN[C@H]1CCc2cc(OC)c(OC)c(OC)c2-c2ccc(OC)c(=O)cc21`, the growth, % of control came to 90.6%. The value for `Nc1ccn([C@@H]2O[C@H](CO)[C@H](O)C2(F)F)c(=O)n1` was 42.2%.
